Each structure is given as a SMILES string. Several values for one entry are separate records, joined by “and”; a condition that tells them apart may be missing. Equal entries are not always repeated. Inconclusive results are not listed. The source holds several records for some structures; these can differ, active in one and inactive in another. Activity calls are given as the source filed them. How the source made its calls: active means hit-call score of the fitted dose curve at least 0.9, where 1 is the maximum; inconclusive means response in the unintended direction; inactive means score below 0.9.

Experiment [1] is described as follows: TOX21_p53_BLA_p2_viability: Viability Assessment in the Tox21 HCT-116 p53 Agonism Beta-lactamase Assay, Phase 2 (AID 2283591).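 Further: compound exposure lasted 16 h at 37 °C; actives lower the ATP signal meaning cytotoxicity.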 In outline:
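HCT-116 p53-bla cells (4000/well) rested 5 h at 37C, then received compounds in DMSO (217-fold dilution) for 16 h at 37C, 5% CO2. After the CCF4 read, CellTiter-Glo was added; ATP luminescence was read after 30 min at room temperature.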

Experiment [2] concerns the target Cellular tumor antigen p53 (Homo sapiens) (UniProt P04637). In words: TOX21_p53_BLA_p2_ratio: Tox21 HCT-116 p53 Agonism Beta-lactamase Assay, Ratio, Phase 2 (AID 2283592). Summed up: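 In this cell-based reporter format, HCT116 cells were dosed with chemicals delivered from DMSO by 217-fold dilution and incubated 16 h at 37C. Emission at 460 and 530 nm after 2 h CCF4-AM loading provided the ratio, fitted upward versus DMSO.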

Experiment [3] is described as follows: TOX21_p53_BLA_p3_viability: Viability Assessment in the Tox21 HCT-116 p53 Agonism Beta-lactamase Assay, Phase 3 (AID 2283593).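 Further: cells exposed to compound for 16 h before reading.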 In outline:
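HCT-116 cells (4000/well) rested 5 h at 37C, then got DMSO compounds by pin tool (217-fold dilution) for 16 h at 37C, 5% CO2. After the bla read, CellTiter-Glo was added and luminescence read at 30 min, room temperature.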

Experiment [4] has as its target Cellular tumor antigen p53 (Homo sapiens) (UniProt P04637). In words: TOX21_p53_BLA_p3_ratio: Tox21 HCT-116 p53 Agonism Beta-lactamase Assay, Ratio, Phase 3 (AID 2283596). In outline:
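HCT116 p53-bla cells (4000/well) given compound in DMSO (217-fold dilution) after 5 h, incubated 16 h at 37C. CCF4-AM substrate 2 h at room temperature; 460/530 nm emission ratio, gain fitted against DMSO.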

Experiment [5] can be described thus: TOX21_p53_BLA_p4_viability: Viability Assessment in the Tox21 HCT-116 p53 Agonism Beta-lactamase Assay, Phase 4 (AID 2283597).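 Further: hits lower the luminescence signal meaning cytotoxicity.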 Summed up:
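We seeded HCT116 p53 reporter cells at 4000/well and waited 5 h. We then added compounds in DMSO at a 217-fold dilution and incubated for 16 h. Viability was read as CellTiter-Glo luminescence after 30 min at RT.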

In experiment [6] the target is Cellular tumor antigen p53 (Homo sapiens) (UniProt P04637). In words: TOX21_p53_BLA_p5_ratio: Tox21 HCT-116 p53 Agonism Beta-lactamase Assay, Ratio, Phase 5 (AID 2283599). In outline:
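HCT-116 cells carrying a p53-inducible beta-lactamase reporter were seeded at 4000 cells/well and dosed after 5 h with compound in DMSO (217-fold dilution). After 16 h at 37C, CCF4-AM substrate was added for 2 h, and the 460/530 nm emission ratio was scored as gain-of-signal versus DMSO.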

Experiment [7] can be described thus: TOX21_p53_BLA_p5_viability: Viability Assessment in the Tox21 HCT-116 p53 Agonism Beta-lactamase Assay, Phase 5 (AID 2283600). In outline: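 Compounds, pinned from DMSO at 217-fold dilution, were left on the cells for 16 h. The viability endpoint was ATP content measured by CellTiter-Glo luminescence, where falling signal reflects cytotoxicity.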
The target of experiment [8] is Cellular tumor antigen p53 (Homo sapiens) (UniProt P04637). Description: TOX21_p53_BLA_p4_ratio: Tox21 HCT-116 p53 Agonism Beta-lactamase Assay, Ratio, Phase 4 (AID 2283601). Summed up:
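HCT116 cells carrying an inducible beta-lactamase reporter were plated at 4000 cells/well, rested 5 h, then exposed to compounds in DMSO (217-fold dilution) for 16 h at 37C. CCF4-AM substrate was loaded 2 h at room temperature; 460/530 nm emission ratio scored gain-of-signal versus DMSO.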

Chain of Cellular tumor antigen p53 (Homo sapiens) (P04637 whole entry, looked up): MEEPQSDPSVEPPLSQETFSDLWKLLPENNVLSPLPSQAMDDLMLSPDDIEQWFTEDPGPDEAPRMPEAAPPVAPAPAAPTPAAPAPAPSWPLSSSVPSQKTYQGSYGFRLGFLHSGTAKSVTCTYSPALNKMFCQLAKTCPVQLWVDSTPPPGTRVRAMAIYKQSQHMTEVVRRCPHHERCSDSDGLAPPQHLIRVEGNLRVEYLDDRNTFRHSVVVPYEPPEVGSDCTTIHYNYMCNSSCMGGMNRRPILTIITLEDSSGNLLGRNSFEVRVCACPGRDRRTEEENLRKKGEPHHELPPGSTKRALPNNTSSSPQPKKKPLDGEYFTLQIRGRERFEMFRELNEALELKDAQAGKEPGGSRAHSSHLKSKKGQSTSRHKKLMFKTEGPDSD

In the case of `CCCCCCCCCC(=O)NO`, the result in experiment [1], in experiment [2], in experiment [3], in experiment [4], in experiment [5] and in experiment [6] was inactive. Moreover, the compound was called inactive in experiment [7] and in experiment [8]. Further, the AC50 (in general, the midpoint of the concentration-response curve, whichever way the signal moves) in experiment [2] was 23.1 µM (active); in experiment [8], 24.3 µM (active).
For the compound `CCCCCOC(=O)CCCC`, the compound was called inactive in experiment [1], in experiment [2] and in experiment [3].
In the case of `Cc1cc(-c2ccccc2)nnc1NCCN1CCOCC1`, the outcome in experiment [1], in experiment [2] and in experiment [3] was inactive.
Take `CC(=O)Nc1ccccc1C`: the result in experiment [1], in experiment [2], in experiment [3], in experiment [4], in experiment [5] and in experiment [6] was inactive.
Take `NC[C@H]1O[C@H](O[C@H]2[C@H](O)[C@@H](O[C@H]3O[C@H](CO)[C@@H](O)[C@H](N)[C@H]3O)[C@H](N)C[C@@H]2N)[C@H](O)[C@@H](O)[C@@H]1O`: the call in experiment [1], in experiment [2], in experiment [3], in experiment [4], in experiment [5] and in experiment [7] was inactive. In experiment [8], the result was inactive. Moreover, the half-maximal activity concentration (AC50) in experiment [2] was 3.79 µM (active); in experiment [6], 3.34 µM (active).
On to `Cc1cccc2cccnc12`, for which the outcome in experiment [1], in experiment [2], in experiment [3], in experiment [4] and in experiment [5] was inactive.
As to `COC(=O)C1=C(C)NC(C)=C(C(=O)OC)C1c1ccccc1[N+](=O)[O-]`, the call in experiment [1], in experiment [2], in experiment [3], in experiment [4], in experiment [5] and in experiment [6] was inactive. In addition, the outcome in experiment [7] was inactive. For the same compound, in experiment [3], the AC50 was 38.3 µM (active).
In the case of `CCc1nn(CCCN2CCN(c3cccc(Cl)c3)CC2)c(=O)n1CCOc1ccccc1`, the outcome in experiment [1], in experiment [2], in experiment [3], in experiment [4], in experiment [6] and in experiment [7] was inactive. In addition, the outcome in experiment [8] was inactive. The AC50 was 18.9 µM (active) in experiment [3]; 23 µM (active) and 14.9 µM (active) in experiment [5].
For the compound `CO[C@H]1C[C@@H]2CC[C@@H](C)[C@@](O)(O2)C(=O)C(=O)N2CCCC[C@H]2C(=O)O[C@H]([C@H](C)C[C@@H]2CC[C@@H](O)[C@H](OC)C2)CC(=O)[C@H](C)/C=C(\C)[C@@H](O)[C@@H](OC)C(=O)[C@H](C)C[C@H](C)\C=C/C=C/C=C/1C`, the AC50 in experiment [1] was 18.1 µM (active) and 20.6 µM (active); in experiment [2], 29.7 µM (active); in experiment [3], 33.3 µM (active) and 22.4 µM (active); in experiment [4], 41 µM (active) and 40.8 µM (active); in experiment [5], 17.5 µM (active) and 17.7 µM (active); in experiment [6] it was 35.1 µM (active) and 34.8 µM (active). Moreover, the half-maximal activity concentration (AC50) in experiment [7] was 23.7 µM (active) and 23.9 µM (active); in experiment [8] it was 21.7 µM (active) and 20.8 µM (active). In addition, in experiment [2], the outcome was inactive.
For the compound `C[C@@H]1CCC[C@H](C)N1`, the result in experiment [1], in experiment [2], in experiment [3], in experiment [4], in experiment [5] and in experiment [6] was inactive.
Take `O=[N+]([O-])c1cccc(C(F)(F)F)c1`: the compound was called inactive in experiment [1], in experiment [2], in experiment [3] and in experiment [4].
For the compound `CC1=CC(=C(c2ccc(N)cc2)c2ccc(N)cc2)C=CC1=N`, the compound was classed as inactive in experiment [1], in experiment [2], in experiment [3], in experiment [4], in experiment [5] and in experiment [6]. For the same compound, the result in experiment [7] and in experiment [8] was inactive. Further, the half-maximal activity concentration (AC50) in experiment [2] was 19.9 µM (active).
`OCc1cc(C(O)CNCCCCCCOCCCCc2ccccc2)ccc1O` (configuration not stated): the compound was called inactive in experiment [1], in experiment [2], in experiment [3], in experiment [4], in experiment [5] and in experiment [6]. The result in experiment [7] and in experiment [8] was inactive. Besides, the AC50 in experiment [5] is 28.2 µM (active).
In the case of `C=Cc1ccc(S(=O)(=O)O)cc1`, the outcome in experiment [1], in experiment [2], in experiment [3], in experiment [4], in experiment [5] and in experiment [6] was inactive. Also, the outcome in experiment [7] and in experiment [8] was inactive. Moreover, the AC50 in experiment [5] is 46.1 µM (active).
Consider `O=C1[C@H]2CCCC[C@H]2C(=O)N1CCCCN1CCN(c2nsc3ccccc23)CC1`, for which the compound was classed as inactive in experiment [1], in experiment [2], in experiment [3], in experiment [4], in experiment [5] and in experiment [6]. In addition, in experiment [7], the call was inactive.
In the case of `CC(CO)(CO)C(=O)O`, the compound was classed as inactive in experiment [1], in experiment [2], in experiment [3], in experiment [4], in experiment [5] and in experiment [6]. For the same compound, the outcome in experiment [7] was inactive.
Consider `CC=C(C)C#N`, for which the compound was called inactive in experiment [1], in experiment [2], in experiment [3], in experiment [4], in experiment [5] and in experiment [6]. For the same compound, the compound was classed as inactive in experiment [7].
For `CCCOC(C(=O)OC1CCN(C)CC1)(c1ccccc1)c1ccccc1`, the outcome in experiment [1], in experiment [2], in experiment [3], in experiment [4], in experiment [5] and in experiment [6] was inactive. The outcome in experiment [7] was inactive.

The values above are taken from PubChem BioAssay (EPA / NIEHS).
